Source: PubChem BioAssay (Tox21)
Inconclusive results are not listed. Activity calls are given as the source filed them. The call rests on the fitted dose curve; in most records, active means well fitted curve in the direction sought with a large enough effect in the repeat runs; inconclusive means weak or mixed curves; inactive means no such curve, though single readings can be large; an effect the other way counts as inactive or inconclusive.

How the values were obtained:
[1] = Human pregnane X receptor (PXR) small molecule agonists, qHTS cell viability counter screen (AID 1346977); conditions: PXR-Luc HepG2 viability, CellTiter-Fluor, 24 h; series mostly up to 92.4 µM; further: nearly all actives have a fitted effect of over 50% in size
Procedure, shortened: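 Measures live-cell protease fluorescence (CellTiter-Fluor) in PXR-Luc HepG2 cells treated 24hr with compounds at 37C. Cells had 5hr to attach before pin transfer of DMSO solutions.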

[2] = Caspase-3/7 induction in HepG2 cells by small molecules, qHTS assay (AID 1346978); conditions: HepG2 caspase-3/7 activation, Caspase-Glo luminescence, 17 h; series mostly up to 92.4 µM; further: nearly all actives have a fitted effect of over 15% in size
Procedure, shortened: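 Caspase-3/7 induction was measured by Caspase-Glo 3/7 luminescence (30 min, room temperature) after a 17 hr compound exposure of wild-type HepG2 cells seeded at 2,000 per well and pre-incubated 5 hr.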

[3] = Caspase-3/7 induction in CHO-K1 cells by small molecules, qHTS cell viability counter screen (AID 1346979); conditions: CellTiter-Fluor fluorescence, 17 h; series mostly up to 92.4 µM; further: nearly all actives have a fitted effect of over 35% in size
Procedure, shortened: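 In the same wells as the caspase read, viability of compound-treated wild-type CHO-K1 cells was assessed using CellTiter-Fluor, added after 16hr at 37C and measured by fluorescence following 1hr further incubation.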

[4] = Caspase-3/7 induction in CHO-K1 cells by small molecules, qHTS assay (AID 1346980); conditions: CHO-K1 caspase-3/7 induction, Caspase-Glo luminescence, 17 h; series mostly up to 92.4 µM; further: nearly all actives have a fitted effect of over 15% in size
Procedure, shortened: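 Luminescent Caspase-Glo 3/7 read (30min, room temperature) quantified apoptosis induction. Cells were wild-type CHO-K1, treated with compound for 17hr at 37 C and 5% CO2.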

[5] = Caspase-3/7 induction in HepG2 cells by small molecules, qHTS cell viability counter screen (AID 1346981); conditions: CellTiter-Fluor fluorescence, 17 h; series mostly up to 92.4 µM; further: nearly all actives have a fitted effect of over 30% in size
Procedure, shortened: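 Wild-type HepG2 cells, 2,000/well, settled 5 hr at 37 C, 5% CO2 before compound addition. Viability read by CellTiter-Fluor fluorescence, reagent added after 16 hr compound exposure, then 1 hr at 37C, in the same wells as the caspase read.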

[6] = biological target: Nuclear receptor subfamily 1 group I member 2 (Homo sapiens) (UniProt O75469); experiment: Human pregnane X receptor (PXR) small molecule agonists, qHTS assay (AID 1346982); conditions: PXR-Luc HepG2, CYP3A4 luciferase reporter, 24 h; series mostly up to 92.4 µM; further: nearly all actives have a fitted effect of over 35% in size; further: potency means the concentration at half of the fitted maximal effect
Procedure, shortened: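 PXR-Luc HepG2 reporter cells (CYP3A4-driven luciferase) in 5% charcoal-stripped FBS medium, plated 5 h before compound addition, then treated 24 h at 37C. Luciferase read by ONE-Glo luminescence after 30 min at room temperature.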

[7] = biological target: Cytochrome P450 2D6 (Homo sapiens) (UniProt P10635); experiment: Cytochrome P450 Family 2 Subfamily D Member 6 (CYP2D6) small molecule antagonists: luciferase reporter qHTS assay (AID 1671196); conditions: P450-Glo CYP2D6 enzyme assay, luciferin luminescence, 1 h; series mostly up to 115 µM; further: nearly all actives have a fitted effect of over 50% in size
Procedure, shortened: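 Cell-free P450-Glo system: CYP2D6 with proluciferin substrate was pre-incubated with compound for 10 min, then reacted with NADPH regeneration for 1 h at room temperature. Luciferin product was detected after 20 min, and data were reported as relative luminescence units.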

[8] = biological target: Nuclear receptor subfamily 1 group I member 2 (Homo sapiens) (UniProt O75469); experiment: CYP3A4 induction through human pregnane X receptor (PXR) by small molecules, qHTS assay (AID 1346984); conditions: DPX-2 HepG2 PXR, CYP3A4-luciferin luminescence, 24 h; series mostly up to 46.1 µM; further: nearly all actives have a fitted effect of over 40% in size; further: potency means the concentration at half of the fitted maximal effect
Procedure, shortened: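 DPX-2 HepG2 cells carrying a PXR response element and CYP3A4-promoter luciferase construct, treated with compounds 24 hr at 37C. Then P450-Glo CYP3A4 Luciferin-IPA substrate (3uM final) for 3 hr at 37C, One-Glo added, luminescence read.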

[9] = biological target: Nuclear receptor subfamily 1 group I member 2 (Homo sapiens) (UniProt O75469); experiment: Human pregnane X receptor (PXR) activation by small molecules, qHTS assay (AID 1346985); conditions: DPX-2 HepG2 CYP3A4-luciferase, 24 h; series mostly up to 38.3 µM; further: nearly all actives have a fitted effect of over 40% in size
Procedure, shortened: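 DPX-2 cells (HepG2 co-transfected with a PXR response element and a CYP3A4-promoter luciferase construct) were seeded at 2,000 per well, rested 5 hr at 37C, then exposed to DMSO-dissolved compounds for 24 hr. Activation was read as luciferase luminescence.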

[10] = biological target: Nuclear receptor subfamily 1 group I member 2 (Rattus norvegicus) (UniProt Q9R1A7); experiment: Rat pregnane X receptor (rPXR) activation by small molecules, qHTS assay (AID 1346983); conditions: rPXR luciferase reporter cells, One-Glo luminescence, 24 h; max activation: stronger effect = higher value; further: nearly all actives have a fitted effect of over 20% in size; further: potency means the concentration at half of the fitted maximal effect
Procedure, shortened: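 Luminescent readout (One-Glo luciferase, 30 min room temperature) followed 24 hr compound treatment at 37 C of rPXR cells plated 2,000 per well and preincubated 5hr; qHTS format with compounds delivered in DMSO.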
On the % scale 0 is the no-effect control and ±100 the full control effect.

Cytochrome P450 2D6 (Homo sapiens), sequence (P10635 whole entry, looked up): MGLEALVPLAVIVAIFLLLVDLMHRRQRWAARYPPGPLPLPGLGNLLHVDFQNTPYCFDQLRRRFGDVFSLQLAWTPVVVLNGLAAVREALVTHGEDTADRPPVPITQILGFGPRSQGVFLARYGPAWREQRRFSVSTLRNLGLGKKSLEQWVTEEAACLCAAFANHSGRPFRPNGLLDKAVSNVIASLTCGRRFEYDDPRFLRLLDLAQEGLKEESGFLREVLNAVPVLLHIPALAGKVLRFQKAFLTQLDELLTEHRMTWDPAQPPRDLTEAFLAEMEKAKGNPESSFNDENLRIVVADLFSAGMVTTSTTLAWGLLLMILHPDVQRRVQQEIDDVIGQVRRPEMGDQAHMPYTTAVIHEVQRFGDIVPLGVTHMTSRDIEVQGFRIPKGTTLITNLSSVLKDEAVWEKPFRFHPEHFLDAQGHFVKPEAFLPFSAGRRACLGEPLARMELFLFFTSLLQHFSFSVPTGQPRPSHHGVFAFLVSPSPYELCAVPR
Nuclear receptor subfamily 1 group I member 2 (Homo sapiens), sequence (O75469 whole entry, looked up): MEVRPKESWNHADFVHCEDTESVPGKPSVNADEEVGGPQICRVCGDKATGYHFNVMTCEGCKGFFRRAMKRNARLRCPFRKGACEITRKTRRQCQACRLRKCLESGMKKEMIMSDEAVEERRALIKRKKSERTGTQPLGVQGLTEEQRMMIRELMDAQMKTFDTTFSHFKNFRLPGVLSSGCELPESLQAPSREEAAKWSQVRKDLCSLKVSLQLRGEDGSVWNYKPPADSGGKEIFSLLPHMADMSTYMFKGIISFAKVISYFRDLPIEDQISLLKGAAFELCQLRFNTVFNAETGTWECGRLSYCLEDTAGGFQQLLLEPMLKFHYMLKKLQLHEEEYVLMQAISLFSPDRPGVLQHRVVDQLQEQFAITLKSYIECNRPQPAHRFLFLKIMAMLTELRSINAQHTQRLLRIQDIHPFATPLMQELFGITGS
Nuclear receptor subfamily 1 group I member 2 (Rattus norvegicus), sequence (Q9R1A7 whole entry, looked up): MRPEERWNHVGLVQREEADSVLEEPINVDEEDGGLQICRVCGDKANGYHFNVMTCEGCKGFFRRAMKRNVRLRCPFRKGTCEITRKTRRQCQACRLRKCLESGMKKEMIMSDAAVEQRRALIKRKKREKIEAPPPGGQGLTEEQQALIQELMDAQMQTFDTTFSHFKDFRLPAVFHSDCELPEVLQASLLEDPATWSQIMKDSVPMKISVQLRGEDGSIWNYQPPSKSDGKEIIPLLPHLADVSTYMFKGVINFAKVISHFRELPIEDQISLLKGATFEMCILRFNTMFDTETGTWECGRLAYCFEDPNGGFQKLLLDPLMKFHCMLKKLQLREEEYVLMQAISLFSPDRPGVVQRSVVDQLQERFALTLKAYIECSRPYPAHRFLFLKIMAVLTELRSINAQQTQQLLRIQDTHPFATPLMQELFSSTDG

CCCCOCCOC(=O)CCCCCCCCC(=O)OCCOCCCC
inactive: Potency [1] | outcome [2] | Potency [3] | outcome [4] | Potency [5] | Potency [6] | Potency [7]

CN1CC(=O)N/C1=N/C(=O)Nc1cccc(Cl)c1
inactive: Potency [1] | outcome [2] | outcome [4] | Potency [5] | Potency [8] | Potency [9]
active: Potency [6] 13.3 µM

CC(C)(C)OC(=O)c1cccc(N)c1
active: Potency [6] 28 µM
inactive: Potency [1] | outcome [2] | outcome [4] | Potency [5]

C[C@@H]1C[C@H]2[C@@H]3C[C@H](F)C4=CC(=O)C(Cl)=C[C@]4(C)[C@@]3(F)[C@@H](O)C[C@]2(C)[C@@]1(O)C(=O)CO
inactive: Potency [1] | Potency [3] | outcome [4] | Potency [5]
active: Potency [6] 2.11 µM | Potency [10] 100 nM | Potency [8] 12.6 µM

CC(C)CCCO
inactive: Potency [1] | outcome [2] | outcome [4] | Potency [6] | Potency [7]

O=[N+]([O-])c1ccc(/C=N\O)o1
inactive: Potency [1] | outcome [2] | outcome [4] | max activation [10] -2.63% | Potency [8] | Potency [9] | Potency [7]

Cc1ccc(C(=O)Nc2ccc(S(=O)(=O)O)c3cc(S(=O)(=O)O)cc(S(=O)(=O)O)c23)cc1NC(=O)c1cccc(NC(=O)Nc2cccc(C(=O)Nc3cc(C(=O)Nc4ccc(S(=O)(=O)O)c5cc(S(=O)(=O)O)cc(S(=O)(=O)O)c45)ccc3C)c2)c1
inactive: Potency [1] | outcome [2] | outcome [4] | Potency [5] | Potency [6] | max activation [10] -1.36% | Potency [8] | Potency [9]

O=C(O)c1cc(C(=O)O)cc(C(=O)O)c1
inactive: Potency [1] | Potency [3] | outcome [4] | Potency [5] | Potency [6]

CCO[Si](OCC)(OCC)c1ccccc1
inactive: Potency [1] | outcome [2] | outcome [4] | Potency [5] | Potency [6] | Potency [7]

Nc1ccn([C@@H]2O[C@H](CO)[C@@H](O)C2(F)F)c(=O)n1
inactive: Potency [1] | outcome [2] | outcome [4] | Potency [5] | max activation [10] -12% | Potency [8] | Potency [9] | Potency [7]

OCCCCCO
inactive: Potency [1] | outcome [2] | outcome [4] | Potency [5] | Potency [6] | Potency [7]

Cc1ncc([C@@H](CCCCCCc2ccc3c(n2)NCCC3)CC(=O)O)cn1
inactive: Potency [1] | outcome [2] | outcome [4] | Potency [6] | Potency [7]

CCOC(=O)COC(=O)c1ccccc1C(=O)OCC
inactive: Potency [1] | outcome [2] | outcome [4] | Potency [5] | Potency [6] | Potency [7]

O=Cc1cccc(Br)c1
inactive: Potency [1] | outcome [2] | outcome [4] | Potency [5] | Potency [6]

COc1cc(C(=O)OC(COCCC(C)C)CN2CCOCC2)cc(OC)c1OC (stereo not drawn)
inactive: Potency [1] | Potency [3] | outcome [4] | Potency [5]

CC(=O)Nc1ccc(OCC(O)CNC(C)C)cc1 (stereo not drawn)
inactive: Potency [1] | outcome [2] | outcome [4] | Potency [6] | max activation [10] 0.433% | Potency [8] | Potency [9] | Potency [7]

CC(CC=O)CC(C)(C)C (stereo not drawn)
active: Potency [6] 54.5 µM
inactive: Potency [1] | outcome [2] | outcome [4] | Potency [7]

CN(C)CCCCCCN(C)C
inactive: Potency [1] | outcome [2] | outcome [4] | Potency [5]

Clc1cc(Cl)c(Cl)nc1Cl
inactive: Potency [1] | outcome [2] | outcome [4] | Potency [5] | Potency [6]

C[N+]1(C)[C@@H]2CC(OC(=O)[C@H](CO)c3ccccc3)C[C@H]1[C@@H]1O[C@@H]12 (stereo partly drawn)
inactive: Potency [1] | outcome [2] | outcome [4] | Potency [5] | Potency [6] | max activation [10] -0.815% | Potency [8] | Potency [9] | Potency [7]

CCN(Cc1ccccc1)c1ccccc1
inactive: Potency [1] | Potency [3] | outcome [4] | Potency [5]

CCCCCC(=O)OCCc1ccccc1
inactive: Potency [1] | outcome [2] | outcome [4] | Potency [5] | Potency [6] | Potency [7]

CC(C(=O)O)c1cccc(Oc2ccccc2)c1 (stereo not drawn)
inactive: Potency [1] | outcome [2] | outcome [4] | Potency [5] | max activation [10] -0.273% | Potency [7]

O=C(O)CCCC[P+](c1ccccc1)(c1ccccc1)c1ccccc1
inactive: Potency [1] | Potency [3] | outcome [4] | Potency [5] | Potency [6]

CCCCN1C=CN(C)C1
inactive: activity change, negative = cytotoxicity [1] -1.91% [at 19 µM] | caspase activation [2] 1.6% [at 19 µM] | caspase-3/7 activation [4] 0.127% [at 19 µM] | activity change, negative = cytotoxicity [5] -0.522% [at 19 µM] | activation [6] 3.9% [at 19 µM] | activity change, negative = inhibition [7] -17.2% [at 23.6 µM]

NC(=O)N1c2ccccc2CC(=O)c2ccccc21
inactive: Potency [1] | outcome [2] | outcome [4] | Potency [5] | max activation [10] -3.02%

CCOc1ccc2nc(S(N)(=O)=O)sc2c1
inactive: Potency [1] | outcome [2] | Potency [3] | Potency [5] | Potency [7]

O=C(O)Cc1csc(-c2ccc(Cl)cc2)n1
inactive: Potency [1] | outcome [2] | outcome [4] | Potency [5] | Potency [6] | max activation [10] -2.73% | Potency [8] | Potency [9] | Potency [7]

C=CCCCCCCCCC(=O)OCC
inactive: Potency [1] | Potency [3] | outcome [4] | Potency [5] | Potency [6]

CO[Si](C)(OC)c1ccccc1
active: Potency [6] 30.6 µM
inactive: Potency [1] | outcome [2] | outcome [4] | Potency [7]
